In PubChem BioAssay (EPA / NIEHS) one finds outcome and AC50 data, which are given here for 27 compounds.

A short description of assay [1]: Tanguay_ZF_120hpf_MORT_legacy: (Legacy) Oregon State University Tanguay Lab 120 Hour Post-fertilization zebrafish Assay for Mortality (AID 2283633).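 As to AC50: fitted as increase in binary mortality versus DMSO negative control.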 In short, it runs like this: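 Static waterborne exposure from 6 to 120 hpf at 28C of single dechorionated wild-type (5D) embryos per well, 0.64% DMSO final. Death recorded present/absent by brightfield at 24 and 120 hpf.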

Assay [2] can be described thus: Tanguay_ZF_120hpf_YSE_legacy: (Legacy) Oregon State University Tanguay Lab 120 Hour Post-fertilization zebrafish Assay for Yolk Sac Edema (AID 2283634).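 As to AC50: actives raise the incidence of yolk sac edema above the DMSO baseline.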 The method, boiled down: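 Presence or absence of yolk sac edema was recorded at 120 hpf in surviving larvae. These were wild-type Tropical 5D embryos, chorion removed at 4 hpf, held in static exposure at 28C from 6 hpf with 0.64% DMSO vehicle.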

Assay [3] can be described thus: Tanguay_ZF_120hpf_EYE_legacy: (Legacy) Oregon State University Tanguay Lab 120 Hour Post-fertilization zebrafish Assay for Eye Malformation (AID 2283636).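 Also: binary presence or absence of eye malformation scored by brightfield in 120 hpf larvae.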 The method, boiled down: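 Binary brightfield scoring of eye defects at 120 hpf after static exposure from 6 hpf of single pronase-dechorionated wild-type embryos (28C, 0.64% DMSO). Non-mortality endpoints omitted where embryos died; fit vs DMSO.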

The nature of assay [4]: Tanguay_ZF_120hpf_SNOU_legacy: (Legacy) Oregon State University Tanguay Lab 120 Hour Post-fertilization zebrafish Assay for Snout Malformation (AID 2283637). In short, it runs like this:
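Binary snout-malformation call at 120 hpf in wild-type 5D embryos, chorion removed by pronase, under static exposure from 6 hpf at 28C (0.64% DMSO). Embryos dying by 24 or 120 hpf excluded.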

The target of assay [5] is Cellular tumor antigen p53 (Homo sapiens) (UniProt P04637). Kind of assay: TOX21_p53_BLA_p5_ratio: Tox21 HCT-116 p53 Agonism Beta-lactamase Assay, Ratio, Phase 5 (AID 2283599). The method, boiled down: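 Beta-lactamase reporter ratio (blue 460 nm over green 530 nm, 405 nm excitation) after 2 h CCF4-AM loading, in HCT-116 cells exposed 16 h at 37 C to compounds pinned at 217-fold dilution. Increases relative to DMSO baseline scored.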
Cellular tumor antigen p53 (Homo sapiens), sequence (P04637 whole entry, looked up): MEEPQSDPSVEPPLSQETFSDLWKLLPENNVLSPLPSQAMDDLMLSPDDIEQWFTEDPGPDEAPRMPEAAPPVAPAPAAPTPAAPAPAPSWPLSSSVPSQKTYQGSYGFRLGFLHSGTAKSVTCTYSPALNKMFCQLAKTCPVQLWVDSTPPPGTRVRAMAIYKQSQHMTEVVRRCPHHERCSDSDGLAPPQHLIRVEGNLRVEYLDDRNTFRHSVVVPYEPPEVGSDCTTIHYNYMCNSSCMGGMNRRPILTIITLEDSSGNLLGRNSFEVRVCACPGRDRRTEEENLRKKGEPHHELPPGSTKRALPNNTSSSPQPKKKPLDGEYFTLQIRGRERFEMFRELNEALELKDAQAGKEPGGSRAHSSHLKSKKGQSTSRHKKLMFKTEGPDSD

Assay [6] is described as follows: Tanguay_ZF_120hpf_AXIS_legacy: (Legacy) Oregon State University Tanguay Lab 120 Hour Post-fertilization zebrafish Assay for Body Axis Malformation (AID 2283635).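 As to AC50: potency for an increased fraction of larvae scored with body axis malformation.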 The method, boiled down: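 Binary scoring of axis defects at 120 hpf under brightfield, fitted positive versus DMSO. Tropical 5D embryos, chorion removed by pronase at 4 hpf, were singly exposed in sealed, dark plates at 28C from 6 hpf; DMSO 0.64% final.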

Assay [7] in a line: Tanguay_ZF_120hpf_JAW_legacy: (Legacy) Oregon State University Tanguay Lab 120 Hour Post-fertilization zebrafish Assay for Jaw Malformation (AID 2283638).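 As to AC50: active means more embryos with jaw malformation than DMSO controls.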 The method, boiled down:
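Binary jaw-malformation call at 120 hpf by brightfield microscopy. Embryos (Tropical 5D strain, chorion removed at 4 hpf) were dosed statically at 6 hpf, one per well, at 28C with 0.64% DMSO. Embryos that died were not scored.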

Assay [8] in a line: TOX21_p53_BLA_p5_viability: Viability Assessment in the Tox21 HCT-116 p53 Agonism Beta-lactamase Assay, Phase 5 (AID 2283600). In short, it runs like this:
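Viability came from CellTiter-Glo ATP luminescence, read after 30 min at room temperature. Before this, HCT-116 p53-bla cells (4000/well) had 16 hours of compound exposure at 37C, with DMSO stocks diluted 217-fold on transfer.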

Assay [9] can be described thus: TOX21_p53_BLA_p4_viability: Viability Assessment in the Tox21 HCT-116 p53 Agonism Beta-lactamase Assay, Phase 4 (AID 2283597).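 Also: hits lower the luminescence signal meaning cytotoxicity.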 The method, boiled down: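 Cytotoxicity as reduced cellular ATP (CellTiter-Glo luminescence, 30 min room temperature), measured in the same wells following the CCF4 FRET p53 reading. Human HCT-116 cells received compounds in DMSO (217-fold dilution) for 16 h.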

The target of assay [10] is Cellular tumor antigen p53 (Homo sapiens) (UniProt P04637). Kind of assay: TOX21_p53_BLA_p4_ratio: Tox21 HCT-116 p53 Agonism Beta-lactamase Assay, Ratio, Phase 4 (AID 2283601). The method, boiled down:
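Signal is the blue/green (460nm/530nm) ratio of cleaved versus uncleaved CCF4-AM substrate, read after 2 h substrate loading. Cells were HCT116 carrying the p53-responsive beta-lactamase reporter, dosed 16 h at 37C, 5% CO2; CellTiter-Glo measured in parallel.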

Molecules are shown by their SMILES. Several values for one entry are separate records, joined by “and”; a condition that tells them apart may be missing. Identical values can stand only once. Records with an inconclusive call do not appear. Activity calls are given as the source filed them. The calls were made as follows: active = hit-call score of the fitted dose curve at least 0.9, where 1 is the maximum; inconclusive = response in the unintended direction; inactive = score below 0.9.

`CC(CO)OC(C)CO` (stereo not given) (tested in a mixture with another compound): the result in [1], in assay [2], in assay [3] and in assay [4] was inactive.

`Cc1cc(NC(=O)C(=O)O)cc(C)c1Oc1ccc(O)c2c1CCC2`: the result in [5], in assay [1] and in assay [3] was inactive. In addition, the AC50 is 0.0678 µM (active) in assay [2], 0.526 µM (active) in [6], 0.0742 µM (active) in [4] and 0.0689 µM (active) in assay [7].

Regarding `Cc1nc(C)nc(N2C[C@@H](C)N(c3ccnc([C@@H](C)O)n3)[C@@H](C)C2)n1`, the call in [8], in assay [1], in assay [2], in [6], in assay [3] and in [4] was inactive. Further, in [7], the compound was called inactive.

In the case of `CC(=O)OCCOCCOCCOC(C)=O`, the call in [9], in assay [5], in [1], in [2], in assay [3] and in assay [4] was inactive. In addition, in assay [7], the compound was classed as inactive.

As to `FC(F)(F)C(F)(F)C(F)(F)C(F)(F)C(F)(F)C(F)(F)CCI`, the outcome in assay [5], in [1], in assay [2], in [6], in assay [3] and in assay [4] was inactive. The call in assay [7] was inactive.

Take `CCCCCCC(=O)OCC`: the compound was called inactive in [1], in [6], in [3] and in assay [4].

With `CC1(C)NC(=O)NC1=O`, the compound was called inactive in assay [9], in [5], in [1], in [2], in [3] and in [7].

For `C1CCC(SSC2CCCCC2)CC1`, the outcome in assay [5], in assay [8], in [1], in assay [2] and in assay [7] was inactive.

For the compound `CCCCCCCCCCC`, the compound was called inactive in assay [1], in assay [2], in [6], in assay [3], in assay [4] and in assay [7].

In the case of `Cc1ccc(C)c(C)c1`, the result in [5], in [8], in assay [1], in assay [2], in assay [3] and in [7] was inactive.

Regarding `CN1CCN(Cc2cc(-c3ccc4[nH]c(=O)oc4c3)co2)[C@@H](c2ccc(F)cc2)C1`, the outcome in [9], in [1], in assay [2] and in assay [3] was inactive. For the same compound, the AC50 is 25.6 µM (active) in assay [4] and 25.7 µM (active) in [7].

With `CCOC(=O)CCC(=O)OCC`, the result in [5], in [8], in [1], in [2], in [3] and in assay [4] was inactive. The outcome in assay [7] was inactive.

`C[Si]1(C)O[Si](C)(C)O[Si](C)(C)O[Si](C)(C)O1`: the outcome in assay [5], in [10], in assay [1], in [2], in assay [3] and in assay [4] was inactive. Further, in assay [7], the result was inactive.

As for `NCCO`, the result in assay [5], in [1], in [2], in assay [3], in [4] and in [7] was inactive.

Consider `C=CCOC(=O)c1ccccc1C(=O)OCC=C`, for which the result in assay [5], in assay [8], in assay [10], in [6], in assay [3] and in [4] was inactive. In addition, the result in assay [7] was inactive. The values for the AC50 in assay [1] and in assay [2] were 13.9 µM (active) and 30.9 µM (active), respectively.

Regarding `CCCCCCCCCCCCCCCCCC(=O)O`, the result in assay [1], in assay [2], in assay [3], in [4] and in assay [7] was inactive.

For the compound `CCCCN(CCCC)CCCC`, the compound was classed as inactive in assay [9], in [5], in assay [1], in assay [2], in assay [4] and in assay [7].

Take `NC(=O)Cn1c(=O)cc(CCN2CCN(c3nccc4sccc34)CC2)c2ccc(F)cc21`: the compound was classed as inactive in [9], in assay [1], in assay [2], in [6], in assay [3] and in assay [4]. For the same compound, the result in [7] was inactive.

`C=CCc1ccc(O)c(OC)c1`: the outcome in [5], in assay [8], in assay [10], in [1], in assay [2] and in assay [3] was inactive. The outcome in assay [4] and in assay [7] was inactive.

As for `CCCCCCCC=O`, the compound was called inactive in [9], in assay [8], in assay [1], in assay [2], in [6] and in [3]. For the same compound, the compound was classed as inactive in assay [4] and in [7].

Regarding `COc1cccc2c1C(=O)c1c(O)c3c(c(O)c1C2=O)C[C@@](O)(C(=O)CO)C[C@@H]3O[C@H]1C[C@H](N)[C@H](O)[C@H](C)O1`, the concentration at half-maximal activity (AC50) in [5] was 238 nM (active) and 422 nM (active).

For the compound `Cc1ccccc1Cl`, the outcome in [5], in assay [8], in assay [1], in [2], in assay [6] and in assay [3] was inactive. Further, the outcome in [4] and in [7] was inactive.

Turning to `OC[C@@H](O)[C@@H](O)[C@H](O)[C@H](O)CO`, the outcome in assay [5], in assay [8], in assay [1], in [2], in assay [3] and in [4] was inactive. Also, the outcome in assay [7] was inactive.

Turning to `CCCCCCCCCCO`, the outcome in [5], in assay [8], in assay [1], in assay [2], in assay [6] and in [3] was inactive. Moreover, the call in assay [4] and in assay [7] was inactive.

Take `CCCCOC(=O)CCCCCCCCC(=O)OCCCC`: the result in assay [9], in assay [10], in [1], in assay [2], in assay [3] and in assay [4] was inactive. The call in assay [7] was inactive.

In the case of `CCCCCCOCCO`, the result in assay [5], in [8], in assay [1], in [2], in assay [3] and in assay [4] was inactive. The call in assay [7] was inactive.

For the compound `Oc1ccc2ccccc2c1N=Nc1ccccc1`, the outcome in assay [5], in assay [8], in assay [10], in assay [1] and in [3] was inactive. The AC50 in assay [2] is 43.7 µM (active); in [6], 17.3 µM (active); in assay [4], 43.8 µM (active); in assay [7], 9.73 µM (active).
